Source: PubChem BioAssay (EPA / NIEHS)
Where “and” joins values, the source holds several entries; their conditions need not be identical. Equal values may be shown once. Records with an inconclusive call do not appear. Some structures have more than one record in an assay (separate samples or runs), and their calls can disagree. Calls of active or inactive are those of the source. How the source made its calls, unless noted: active means hit-call score of the fitted dose curve at least 0.9, where 1 is the maximum; inactive means score below 0.9.

Legend:
[1] = read-out: Interleukin-1 alpha (IL1a), IL1A (gene 3552); assay: BSK_IMphg_IL1a: BioMAP Diversity Plus: IMphg Assay for Interleukin-1 alpha (IL1a) Biomarker Activity (AID 2284290); conditions: primary human endothelial cells with macrophages
Outline: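 Human venular endothelial cells co-cultured with macrophages, IMphg system. IL-1α is measured by ELISA 24 h after dosing and fitted in the positive direction against DMSO. Cytotoxicity is assessed by SRB staining of parallel cultures.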

[2] = read-out: E-selectin (Homo sapiens) (UniProt P16581); assay: BSK_IMphg_ESelectin: BioMAP Diversity Plus: IMphg Assay for Eselectin Biomarker Activity (AID 2284291); conditions: primary human endothelial cells with macrophages
Outline: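 Human venular endothelial cell–macrophage co-culture, E-selectin measured by ELISA 24 h after chemical dosing. Signal fitted in the positive direction against DMSO as negative control and baseline.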

[3] = BSK_IMphg_SRB: Viability Assessment in the BioMAP Diversity Plus: IMphg Assay (AID 2284292); conditions: primary human endothelial cells with macrophages;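 further: measured one day after compound addition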
Outline: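 Human venular endothelial cells with macrophages, 24 h after chemical dosing; total protein by 0.1% SRB staining after 10% TCA fixation, read at 560 nm. Positive-direction fitting versus DMSO baseline.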

[4] = read-out: Interleukin-10 (IL10), IL10 (gene 3586); assay: BSK_IMphg_IL10: BioMAP Diversity Plus: IMphg Assay for Interleukin-10 (IL10) Biomarker Activity (AID 2284294); conditions: primary human endothelial cells with macrophages
Outline: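 Human venular endothelial cells cocultured with macrophages, dosed 24 h; IL-10 measured by ELISA, activity relative to DMSO. Cytotoxicity assessed in parallel cultures by sulforhodamine B total-protein staining.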

[5] = read-out: Thrombomodulin, THBD (gene 7056); assay: BSK_LPS_Thrombomodulin: BioMAP Diversity Plus: LPS Assay for Thrombomodulin Biomarker Activity (AID 2284296); conditions: primary human HUVEC with PBMC
Outline: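 Human umbilical vein endothelial cells co-cultured with PBMC and stimulated with LPS; cell-surface thrombomodulin measured by ELISA 24 hours after compound. Gain or loss versus DMSO; cytotoxicity checked by SRB staining in parallel cultures.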

[6] = read-out: CD69, CD69 (gene 969); assay: BSK_LPS_CD69: BioMAP Diversity Plus: LPS Assay for CD69 Biomarker Activity (AID 2284303); conditions: primary human HUVEC with PBMC
Outline: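 Human umbilical vein endothelial cells co-cultured with PBMC under LPS stimulation, chemical exposure 24 h; cell-surface CD69 measured by ELISA and fitted in the positive direction versus DMSO.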

[7] = Tanguay_ZF_120hpf_MO24: Oregon State University Tanguay Lab 24 Hour Post-fertilization zebrafish Assay for Mortality (AID 2284389)
Outline: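 Dechorionated wild-type zebrafish embryos, 1 per well, statically exposed from 6 hpf at 28C, 0.64% DMSO final. Mortality scored as binary present/absent at 24 hpf by brightfield microscopy, relative to DMSO.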

[8] = Tanguay_ZF_120hpf_MORT: Oregon State University Tanguay Lab 120 Hour Post-fertilization zebrafish Assay for Mortality (AID 2284399)
Outline: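 Dechorionated wild-type Tropical 5D zebrafish embryos, one per well from 6 hpf, static exposure to 120 hpf at 28C in sealed dark plates, 0.64% DMSO final. Mortality scored as binary by brightfield at 24 and 120 hpf.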

[9] = Tanguay_ZF_120hpf_BRN: Oregon State University Tanguay Lab 120 Hour Post-fertilization zebrafish Assay for Brain Region Malformation (AID 2284402)
Outline: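 Dechorionated wild-type Tropical 5D zebrafish embryos exposed statically from 6 to 120 hpf at 28C, one per well, 0.64% DMSO final. Brain malformation scored at 120 hpf by brightfield as present/absent; dead embryos not scored.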

[10] = tested on: TTR (gene 7276); assay: CCTE_GLTED_hTTR_0.5uM: CCTE's human Transthyretin (hTTR) Inhibition Assay, with 0.5uM TTR, Great Lakes Toxicology and Ecology Division (GLTED) Lab (AID 2284320)
Outline: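 Cell-free displacement assay in which human TTR at 0.5 uM was incubated with test chemical for 2 h. Displacement of the ANSA probe was read by fluorescence at 380 nm excitation/475 nm emission. Loss of signal was fitted in the positive direction versus DMSO.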

[11] = CCTE_Mundy_HCI_iCellGluta_NOG_NeuronCount: CCTE's Neurite Outgrowth Assay in iCellGluta cells for Neuron Count, Mundy Lab (AID 2284340; active means hit-call score of the fitted dose curve at least 0.9, where 1 is the maximum;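 further: cells fixed about 48 h after compound addition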)
Outline: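 Neuron count read by automated high-content imaging of Hoechst 33342 and betaIII-tubulin/Alexa Fluor-488 labelling in human iPSC glutamatergic neurons. Activity fitted relative to DMSO.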

[12] = CCTE_Mundy_HCI_iCellGluta_NOG_NeuriteCount: CCTE's Neurite Outgrowth Assay in iCellGluta cells for Neurite Count, Mundy Lab (AID 2284342; active means hit-call score of the fitted dose curve at least 0.9, where 1 is the maximum;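 further: chemical exposure about 48 hours starting 2 hours after plating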)
[13] = CCTE_Mundy_HCI_iCellGluta_NOG_NeuriteLength: CCTE's Neurite Outgrowth Assay in iCellGluta cells for Neurite Length, Mundy Lab (AID 2284318; active means hit-call score of the fitted dose curve at least 0.9, where 1 is the maximum)
Outline: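 Automated high-content imaging of betaIII-tubulin (Alexa Fluor-488) and Hoechst-stained cells gave neurite length, normalized to the DMSO baseline.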

[14] = read-out: Macrophage colony-stimulating factor (MCSF), CSF1 (gene 1435); assay: BSK_IMphg_MCSF: BioMAP Diversity Plus: IMphg Assay for Macrophage colony-stimulating factor (MCSF) Biomarker Activity (AID 2284293); conditions: primary human endothelial cells with macrophages
Outline: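 Co-culture of human venular endothelial cells and macrophages, 24 hours of chemical exposure. M-CSF quantified by ELISA, with parallel SRB total-protein staining for cytotoxicity; activity fitted relative to DMSO.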

[15] = tested on: IYD (gene 389434); assay: CCTE_GLTED_hIYD: CCTE's human Iodotyrosine Deiodinase (xIYD) Inhibition Assay, Great Lakes Toxicology and Ecology Division (GLTED) Lab (AID 2284317; active means hit-call score of the fitted dose curve at least 0.9, where 1 is the maximum;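 further: cell-free human IYD enzyme made in baculovirus insect cells; iodide freed from monoiodotyrosine measured by cerium arsenite color change at 420 nm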)
Outline: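 Human IYD expressed in a baculovirus-insect cell system was incubated 3 h with monoiodotyrosine and test chemical. Released iodide, separated on Dowex columns, was quantified by the Sandell-Kolthoff reaction at 420 nm; plates were normalized to MNT and DMSO/NaOH controls.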

[16] = BSK_IMphg_SRB.Mphg: Macrophage Viability Assessment in the BioMAP Diversity Plus: IMphg Assay (AID 2284295); conditions: primary human endothelial cells with macrophages
Outline: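 Venular endothelial cells co-cultured with macrophages, read 24 h after dosing. Total protein measured by 0.1% SRB staining after 10% TCA fixation, absorbance at 560 nm. Fitted in positive direction against DMSO baseline.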

[17] = tested on: SERPINA7 (gene 6906); assay: CCTE_GLTED_hTBG: CCTE's human Thyroxine-binding Globulin (TBG) Inhibition Assay, Great Lakes Toxicology and Ecology Division (GLTED) Lab (AID 2284343; active means hit-call score of the fitted dose curve at least 0.9, where 1 is the maximum;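 further: active chemicals lower fluorescence versus DMSO baseline by displacing probe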)
Outline: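 Cell-free binding assay in which human TBG is incubated with test chemical for 2 hours and displacement of the fluorescent probe ANSA is read at 380 nm excitation/475 nm emission. Activity is fitted against DMSO as the negative control.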

Measured: AC50

E-selectin (Homo sapiens), sequence (P16581 whole entry, looked up): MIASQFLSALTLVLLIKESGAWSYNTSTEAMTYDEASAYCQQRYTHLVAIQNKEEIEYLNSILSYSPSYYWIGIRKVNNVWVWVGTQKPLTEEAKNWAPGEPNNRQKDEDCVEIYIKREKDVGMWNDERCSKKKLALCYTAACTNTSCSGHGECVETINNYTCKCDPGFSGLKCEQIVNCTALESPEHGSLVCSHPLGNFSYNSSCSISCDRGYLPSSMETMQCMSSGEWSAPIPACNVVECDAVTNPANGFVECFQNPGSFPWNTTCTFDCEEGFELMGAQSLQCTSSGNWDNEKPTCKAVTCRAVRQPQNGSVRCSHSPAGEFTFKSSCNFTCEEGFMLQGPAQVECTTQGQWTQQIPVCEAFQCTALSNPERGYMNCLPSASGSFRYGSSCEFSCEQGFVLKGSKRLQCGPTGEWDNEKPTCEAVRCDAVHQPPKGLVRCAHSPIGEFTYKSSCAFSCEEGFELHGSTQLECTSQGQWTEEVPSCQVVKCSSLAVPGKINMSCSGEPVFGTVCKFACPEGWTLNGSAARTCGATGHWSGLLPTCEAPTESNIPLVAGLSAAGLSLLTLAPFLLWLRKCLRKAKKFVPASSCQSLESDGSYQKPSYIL

CN(C(=O)C(F)(F)C(F)(F)C(F)(F)F)[Si](C)(C)C
inactive: [1] | [2] | [3] | [4] | [5] | [6] | [7] | [8] | [9]

NCC(F)(F)C(F)(F)C(F)(F)C(F)(F)C(F)(F)C(F)(F)C(F)(F)C(F)(F)F
inactive: [1] | [2] | [3] | [4] | [5]

O=C(O)C(F)(F)C(F)(F)C(F)(F)OC(F)(C(F)(F)F)C(F)(F)F
active: [10] 0.321 µM
not listed: [6] | [13] | [14] | [15] | [16] | [17]
inactive: all other assays above

OCCCC(F)(F)C(F)(F)C(F)(F)C(F)(F)C(F)(F)C(F)(F)C(F)(F)C(F)(F)F
active: [1] 47.7 µM and 51 µM | [2] 14.3 µM and 11.4 µM | [3] 47.2 µM and 31 µM | [4] 40.8 µM and 32.2 µM | [5] 52.8 µM and 52.3 µM | [6] 22.1 µM and 43.1 µM
inactive: [13] | [11] | [12] | [7] | [8] | [9]

O=C(O)CCC(F)(F)C(F)(F)C(F)(F)C(F)(F)C(F)(F)C(F)(F)C(F)(F)F
active: [4] 3.33 µM | [15] 160 µM | [10] 3.34 µM
not listed: [2] | [6] | [16] | [17]
inactive: all other assays above

COC(F)(C(F)F)C(F)(F)F (stereo not given)
inactive: [1] | [3] | [4] | [16] | [5] | [7] | [8] | [9]

NCC(F)(F)C(F)(F)C(F)(F)C(F)(F)C(F)(F)C(F)(F)F
inactive: [1] | [3] | [4] | [5]

O=C(Cl)C(F)(F)C(F)(F)C(F)(F)C(F)(F)C(F)(F)C(F)(F)F
inactive: [1] | [3] | [14] | [4] | [5]
active: [4] 7.98 µM and 7.26 µM | [10] 0.685 µM

O=C(O)C(F)(F)OC(F)(F)C(F)(F)OC(F)(F)C(F)(F)OC(F)(F)F
inactive: [1] | [3] | [4] | [5] | [6]
active: [10] 0.23 µM | [17] 18.6 µM

O=S(=O)(O)CCC(F)(F)C(F)(F)C(F)(F)C(F)(F)C(F)(F)C(F)(F)C(F)(F)C(F)(F)F
inactive: [1] | [3] | [5] | [11] | [12] | [7] | [9]
active: [4] 30 µM | [5] 8.71 µM | [10] 8.98 µM | [8] 64.2 µM

NS(=O)(=O)C(F)(F)C(F)(F)C(F)(F)C(F)(F)C(F)(F)C(F)(F)F
active: [1] 6.98 µM | [4] 28.1 µM and 22.7 µM | [10] 0.329 µM | [8] 11.1 µM
inactive: [1] | [3] | [5] | [7] | [9]

FC(F)(F)C(F)(F)C(F)(F)C(F)(F)C(F)(F)C(F)(F)C(F)(F)CCI
inactive: [1] | [3] | [4] | [16] | [5] | [7] | [8] | [9]
active: [10] 22.5 µM
